This is a sample that favours compounds with a hit; in the whole collection about 17% have one here.
HepG2 tox: HepG2 cytotoxicity, counter-screen for TGF-b inhibitors; HepG2 CAGA-GFP viability, ATP luminescence, 18 h; Potency, µM (highest dose often 46.1 µM), without a hit: top-dose activity change, negative = cytotoxicity, usual class: cytotoxic; 0.76% of 410,000 active; AID 588856
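CellTiter-Glo luminescence gave cytotoxicity after 18 hours at 37 degrees C. The cells were HepG2 CAGA-GFP in 1% FBS DMEM, stimulated with 500 pg/mL TGF-beta after compound addition. %Activity was normalised to no-cell wells (complete cell-killing) and DMSO (no toxicity), and curves were fitted and classified.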
DT40 TDP1 no CPT: qHTS for Inhibitors of human tyrosyl-DNA phosphodiesterase 1 (TDP1): qHTS in cells in absence of CPT. DT40 Tdp1-/- hTDP1 cells, no CPT, ATP luminescence, 48 h. 15% of 420,000 active. Potency, µM (series often up to 46.2 µM), for the others: at the highest dose activity change, negative = growth inhibition, actives largely listed as inhibitors. AID 686978, 2013; also: % is scaled to controls: 0 for no effect and ±100 for the full control effect; nearly all actives have a fitted effect of over 55% in size
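DT40 Tdp1-/-;hTDP1 cells, no CPT (DMSO vehicle only), 400 cells/well; compounds pin-transferred; ≥48 hr, 37 °C; CellTiter-Glo 30 min RT dark, luminescence read.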
HT1080NT lethal: kills 2HG-producing HT-1080-NT fibrosarcoma cells; HT-1080-NT fibrosarcoma viability, CellTiter-Glo ATP luminescence, 48 h; Potency, µM (series often up to 46.1 µM), without a hit: at the highest dose activity, negative = less viability, most hits filed as cytotoxic; 1.6% of 360,000 active; AID 686970;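 also: NT is the 2HG producing partner of a matched IDH1 knockdown line; 0% = DMSO-treated cells and -100% = media-only wells without cells; nearly all actives have a fitted effect of over 55% in size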
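Read-out is CellTiter-Glo luminescence after 10 minutes at room temperature, following 48 hours' compound treatment of HT-1080-NT cells (750 cells/well, RPMI, 5% FBS, 37 degrees C).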
TDP1 cell CPT: DT40-hTDP1 cell growth loss with CPT; chicken DT40 Tdp1-/-;hTDP1 cells + 20 nM CPT, ATP luminescence, 48 h; Potency, µM (doses to about 46.2 µM), without a hit: at the highest dose activity change, negative = growth inhibition, usual class: inhibitors; 12% of 420,000 active; AID 686979; also: % is scaled to controls: 0 for no effect and ±100 for the full control effect; nearly all actives have a fitted effect of over 55% in size
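Cell growth measured by CellTiter-Glo luminescence after a minimum 48 h, 37 C compound exposure with 20 nM CPT in Tdp1-knockout DT40 cells stably expressing hTDP1, seeded 400/well; qHTS titration format.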
TGFb SMAD3 inh: TGF-b pathway inhibition. HepG2 CAGA-GFP TGF-b/SMAD3 reporter, GFP fluorescence, 18 h; TGF-beta stimulated, 500 pg/mL final. 1.2% of 410,000 active. AID 588855. Potency, µM (highest dose often 46.1 µM), inactives show top-dose activity, negative = inhibition, hits mostly inhibitors; also: % is scaled to controls: 0 for no effect and ±100 for the full control effect; nearly all actives have a fitted effect of over 65% in size
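Per well, imaged GFP fluorescence of HEPG2 CAGA-GFP cells gives the signal; cells get compound, then TGF-beta (500 pg/mL final), 18 h at 37 degrees C; %Activity versus -TGF-beta and +DMSO controls.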
HT1080 IDH1KD tx: kills HT-1080 cells with IDH1 knockdown. Potency, µM (titrated, usually from 46.1 µM), inactives show at the highest dose activity, negative = toxicity, usual class: cytotoxic. HT-1080 IDH1 knockdown viability, ATP luminescence, 48 h. AID 686971. 2% of 360,000 active;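 also: 0% = DMSO wells and -100% = cell-free medium wells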
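IDH1KD HT-1080 cells, 750/well, RPMI + 5% FBS; compound pinned after 2 h settling; 48 h, 37 °C; CellTiter-Glo luminescence; % activity normalised to DMSO and no-cell wells; curves fitted, classed by r2 and efficacy.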
Numbers without * were called inactive; u = inconclusive; x = not tested or not shown; [ ] = another dose, or the depositor's remark. Calls follow the shape of the dose curve; as a rule, active = well fitted curve in the direction sought with a large enough effect; inconclusive = small, poorly fitted or top-dose-only effect, or another doubt; inactive = no such curve, though single readings can be large; an effect the other way counts as inactive or inconclusive. Potency is read from the fitted curve at half-maximal effect.

SMILES | HepG2 tox | DT40 TDP1 no CPT | HT1080NT lethal | TDP1 cell CPT | TGFb SMAD3 inh | HT1080 IDH1KD tx
CCCCNC(=NCc1cccc(C(F)(F)F)c1)Nc1ccccc1 | -186.5% | 10.3µM* | u | 13µM* | 0.0% | 23.1µM*
Cc1nc2cc(C(F)(F)F)ccc2n1CCNc1nc(-c2ccc([N+](=O)[O-])c(Cl)c2)cs1 | -34.3% | 20.6µM* | u | u | 15.8µM* | u
CCc1ccccc1S(=O)(=O)Cc1ccc(C(=O)NCCc2ccc(C)cc2)o1 | -21.0% | 29.1µM* | x | u | -14.2% | x
CCCSC1=NC2(CCN(C(=O)NC3CCCCC3)CC2)N=C1c1ccc(OC)cc1 | 2.0% | 23.1µM* | x | 23.1µM* | u | x
CCCCN1C(=O)C(=O)N(CC(=O)Nc2sc(CC)cc2C(=O)OCC)C1=O | -9.5% | -17.3% | 13.3% | 6.8% | -1.4% | 11.5%
N#CC1=C(N)OC2=C(CCc3ccccc32)C1c1ccccc1Cl (configuration not stated) | -102.3% | 4.61µM* | 7.31µM* | 4.61µM* | 0.0% | 4.61µM*
Cc1c(C(=O)Nc2ccccc2)cn2c(nc3ccccc32)c1C#N | 7.3% | u | -7.7% | u | 1.2% | -24.6%
COc1cc(C2c3cc4c(cc3CC3COC(=O)N32)OCO4)cc(OC)c1OC (configuration not stated) | -2.1% | 0.92µM* | 1.3µM* | 0.82µM* | -13.8% | 1.03µM*
Cc1cccn2cc(CCNS(=O)(=O)c3ccc4c(c3)OCCO4)nc12 | -5.6% | -13.7% | 3.5% | -17.5% | -1.0% | -1.4%
CN(C)c1ccc(/C=C(/C(=O)c2ccc(Cl)cc2Cl)n2cncn2)cc1 | -6.4% | 23.1µM* | u | 23.1µM* | -11.0% | u
COc1ccccc1CCn1c(=O)c(-c2ccc(F)cc2)nc2cncnc21 | x | 0.4% | x | 8.0% | x | x
N#Cc1ccccc1Sc1ccccc1C(=O)OCc1nnc(-c2ccccc2)o1 | -6.1% | u | -6.9% | u | 15.4% | -3.8%
O=C(/C=C/Nc1cccc(C(F)(F)F)c1)c1ccc(Oc2ncccn2)cc1 | -9.0% | 23.1µM* | 2.0% | u | -4.9% | 1.3%
O=C(CCCCCN1C(=O)[C@@H]2Cc3ccccc3CN2C1=O)Nc1ccccc1F | -15.9% | u | -1.8% | u | -7.2% | -2.7%
O=C(CCN1CCC2CCC(C2)C1)c1ccccc1 (configuration not stated) | -0.9% | 2.59µM* | 6.7% | 2.59µM* | 12.7% | 6.4%
O=C(NC1CCCCC1)C(c1ccncc1)N(Cc1ccccc1)C(=O)c1ccc(-c2ccccc2)[nH]1 (configuration not stated) | -13.1% | u | u | 16.4µM* | u | u
CCN(C#N)c1nc(NC(C)C)nc(NC(C)C)n1 | -7.5% | -18.1% | 7.7%[9.24 µM] | -21.8% | 5.4% | 3.5%
O=C(/C=C/c1cccnc1)c1ccc([N+](=O)[O-])cc1 | -36.5% | u | u | -29.8% | -4.2% | -24.8%
CCCc1c(-c2cccc(Br)c2)ncn1Cc1ccccc1OC | x | 20.6µM* | u | u | x | u
Nc1c(C(=O)Nc2ccc(F)c(F)c2)sc2nc(-c3ccncc3)ccc12 | -12.7% | -4.7% | x | 0.1% | 75.8% | x
Cc1cc2c(c(Sc3ccccc3)n1)C(=O)OC2 | -12.3% | -1.6% | 5.7% | -17.9% | -14.2% | 2.4%
O=C(NC(=S)Nc1ccc(N2CCOCC2)cc1)c1cncc(Br)c1 | -10.3% | -5.7% | 11.6% | -4.4% | -5.6% | 11.2%

Screens from PubChem.
